Data on 87 molecules can be found in PubChem BioAssay AID504652 (National Center for Advancing Translational Sciences (NCATS), 2011).

Hit rate of the full screen: of about 360,000 compounds, about 11,000 (3.1%) were called active. What follows is part of a selection rich in actives, with near analogues and random picks from the rest. Unmarked numbers belong to inactive results. Rule as the data show it: active = activity change below about -30%; inactive = the rest.
% is scaled to controls: 0 for no effect and ±100 for the full control effect.

Sequence of D(1A) dopamine receptor (Homo sapiens) (P21728 whole entry, looked up): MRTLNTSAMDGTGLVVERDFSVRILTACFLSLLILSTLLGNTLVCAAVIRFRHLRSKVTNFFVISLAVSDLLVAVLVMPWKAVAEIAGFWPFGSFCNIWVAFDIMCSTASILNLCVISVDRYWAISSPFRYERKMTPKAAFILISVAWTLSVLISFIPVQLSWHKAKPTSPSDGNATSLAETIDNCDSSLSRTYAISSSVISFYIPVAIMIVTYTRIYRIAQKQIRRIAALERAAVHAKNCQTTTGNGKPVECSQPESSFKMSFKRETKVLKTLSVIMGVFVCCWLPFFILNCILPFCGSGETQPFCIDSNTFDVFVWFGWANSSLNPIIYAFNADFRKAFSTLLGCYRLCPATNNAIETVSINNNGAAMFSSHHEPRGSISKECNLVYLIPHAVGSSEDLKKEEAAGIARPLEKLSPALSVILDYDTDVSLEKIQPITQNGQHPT

The assay deals with D(1A) dopamine receptor (Homo sapiens) (UniProt P21728). Description: Antagonist of Human D 1 Dopamine Receptor: qHTS. Particulars: HEK293 TREx D1 cells, calcium flux, dopamine EC80; at 10 µM; active compounds read low. The procedure, abridged:
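Cells carrying a force-coupled, tetracycline-inducible human D1 receptor report calcium flux. Each well gets a 10 s baseline, compound with 180 s monitoring, then an EC80 dopamine stimulus with a second 180 s kinetic read.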
Consider `COc1ccccc1OCc1ccc(C(=O)NC(C)c2ccccc2)o1` (configuration not stated), for which the activity change, negative = inhibition is 10.5%.
Turning to `C[C@@H](NC(=O)OC(C)(C)C)c1nnc(S(=O)(=O)Cc2ccccc2)o1`, the activity change, negative = inhibition is -33% (active).
The value for `CCOC(=O)C1CCN(c2nc3c(S(=O)(=O)c4ccc(CC)cc4)nnn3c3ccc(Cl)cc23)CC1` was -7.85%; that for `Cc1ccc2sc(NNC(=O)c3ccc4c(c3)OCCO4)nc2c1C` was 23.4%; that for `COc1cc(C(=O)NCCS(=O)(=O)N2CCN(c3ccccc3)CC2)cc(OC)c1OC` was -13.9%.
In the case of `Cc1cccc(C2c3[nH]c4ccccc4c3CCN2C(=O)c2cc(-c3cccn3C)n[nH]2)n1` (configuration not stated), the activity change, negative = inhibition was 8.11%.
For `O=C(COC(=O)C1CC2C=CC1C2)Nc1ccccc1` (configuration not stated), the activity change, negative = inhibition was -18.1%.
For `O=C(Nn1cnnc1)c1ccc([N+](=O)[O-])cc1` the value was -2.94%; for `CC1=C(C(=O)OCc2ccc(C)cc2)C(c2ccccc2Cl)CC(=O)N1` (configuration not stated), -1.32%; for `COc1cccc(CN(C)CC2CCCN(CCc3ccc(Cl)cc3)C2)c1OC` (configuration not stated), -79.9% (active).
The value for `CCN(CC)S(=O)(=O)c1ccc(N2CCN(C)CC2)c(NC(=O)Nc2ccccc2F)c1` was 7.64%; that for `CCOCCCNC(=O)c1c(NC(=O)Cc2coc3c(C)c(C)ccc23)sc2c1CCC2` was 11.9%.
For `CCc1nccn1S(=O)(=O)c1cc(Br)ccc1Br`, the activity change, negative = inhibition is -13.3%.
For `CCn1c(=O)cc(OCC(=O)NCCCN2CCN(c3cccc(Cl)c3)CC2)c2ccccc21` the value was -46.8% (active).
For `COC(=O)c1ccc(C2C(C(=O)Nc3ccccc3)=C(C)Nc3nc4ccccc4n32)cc1` (configuration not stated) the value was 6.56%.
For `CC(Oc1ccc(Cl)cc1Cl)C(=O)/C=C/N(C)C` (configuration not stated) the value was -37.2% (active); for `COc1ccc(CNc2ccc3c(c2)CCC3)cc1OC`, 9.59%; for `O=S(=O)(c1ccc2nc(NCc3ccccc3Cl)ccc2c1)N1CCCCC1`, 7.22%.
For `O=C(O)C1C2C=CC(C2)C1C(=O)N1CCN(CCO)CC1` (configuration not stated), the activity change, negative = inhibition was -46.7% (active).
On to `Cc1ccccc1NC(=O)Cn1cc(C(=O)c2cccs2)c2ccccc21`, for which the activity change, negative = inhibition is -14.9%.
On to `COc1ccc(-c2cc(C(=O)NCc3cc(OC)c(OC)c(OC)c3)[nH]n2)cc1`, for which the activity change, negative = inhibition is -10.2%.
As for `Cc1cccc(C(=O)Nc2ccc(-c3nc4ccccc4s3)c(C)c2)c1`, the activity change, negative = inhibition was -25.8%.
The value for `CCc1cccc(NC(=O)c2cnc(N3CCOCC3)c3ccccc23)c1` was -4.31%; that for `O=C(NCc1ccc2c(c1)CCN2C(=O)c1ccccc1)Nc1cc(F)ccc1F` was 1.84%; that for `CCN(Cc1ccccc1)C(=O)c1cn(-c2cccc(OC)c2)c(=O)c2ccccc12` was -4.13%.
With `O=C(NCc1ccco1)c1ccc([N+](=O)[O-])cc1Cl`, the activity change, negative = inhibition was -6.24%.
For `COC(=O)c1ccc(C2C(Oc3ccccc3C)C(=O)N2CCc2ccc(OC)c(OC)c2)cc1` (configuration not stated) the value was -49.6% (active).
For `COc1ccc(CNC(=O)Cn2nnc(-c3ccccc3F)n2)cc1` the value was 7.31%.
With `Cc1oc2ncnc(N3CCCCC3)c2c1C(=O)N1CCN(c2cccc(Cl)c2)CC1`, the activity change, negative = inhibition is -0.886%.
The value for `CC(=O)Nc1ccc(S(=O)(=O)Oc2ccc(Br)cc2C(=S)N2CCOCC2)cc1` was 0.681%; that for `Cc1cccc(NC(=O)Cn2c(C(F)(F)F)nc3ccccc32)c1C` was -9.8%.
For `COc1cccc(C(O)Cc2nc3ccccc3n2C)c1OC` (configuration not stated) the value was 5.85%.
The value for `COc1ccccc1NC(=O)C1=C(C)Nc2nc(SCC(=O)c3ccc(C)cc3)nn2C1c1ccccc1C` (configuration not stated) was 4.06%; that for `COc1ccc(CN2C(=O)C(NC(=O)c3cccc(C)c3)(C(F)(F)F)N=C2c2ccccc2)cc1` (configuration not stated) was 2.79%.
As for `Cc1cc(N2CCN(c3cccc(C(F)(F)F)c3)CC2)n2nc(-c3ccccc3)nc2n1`, the activity change, negative = inhibition was 23.9%.
For `COc1ccc(S(=O)(=O)NCC(c2ccc(N(C)C)cc2)N2CCCC2)cc1` (configuration not stated) the value was -3.85%; for `Cc1ccc2cccc(NC(=O)C(C)Oc3ccc(C)c(C)c3)c2n1` (configuration not stated), -2.12%; for `CCOC(=O)c1cccc(NC(=O)C2CCCN(S(=O)(=O)c3cnc[nH]3)C2)c1` (configuration not stated), -31.2% (active).
The value for `COc1ccccc1CNc1nc2ccc(Cl)cc2n2cnnc12` was 31.1%; that for `OCCC1CN(Cc2cnc(-c3ccccc3)s2)CCN1CCc1ccccc1` (configuration not stated) was -3.13%.
For `Cc1ccc(NC(=O)N2CCC(c3nc4c(nnn4Cc4c(F)cccc4Cl)c(=O)[nH]3)CC2)cc1` the value was -40.8% (active); for `COc1ccc(CCNS(=O)(=O)c2cc(-c3cc(C)no3)ccc2C)cc1OC`, 9.26%.
On to `CC(=O)N1CCCc2cc(S(=O)(=O)N3CCC(C(=O)NCc4ccc(C)cc4)CC3)ccc21`, for which the activity change, negative = inhibition was 12.1%.
For `O=C(CNC(=O)c1ccccc1)OC(C(=O)Nc1cc([N+](=O)[O-])ccc1F)c1ccccc1` (configuration not stated) the value was 4.21%; for `Cc1oc2c(c1C(=O)Nc1ccc(F)c(F)c1)C1=NCCN1C=N2`, -2.12%; for `O=C(COc1ccc(Cl)cc1)Nc1ccccc1OCc1cc(=O)n2ccccc2n1`, 0.395%.
For `Cc1c(C(=O)N2CCOCC2)[nH]c2ccc(OCc3ccccc3)cc12` the value was -45.7% (active).
The value for `Cc1ccc(CNC(=O)Cn2c(=O)ccc3cc(S(=O)(=O)N4CCCC4)ccc32)cc1` was 3.17%.
For `O=C(CSc1nnc(Nc2ccccc2)s1)Nc1cccnc1Cl`, the activity change, negative = inhibition is -65.7% (active).
The value for `COc1ccc(C(=O)NCCNc2ccc([N+](=O)[O-])cn2)cc1` was -8.65%; that for `O=C(Nc1ccc(Br)cc1)c1ccc(Br)c(S(=O)(=O)NCc2ccccc2)c1` was -21.6%.
For `COC(=O)c1sccc1NC(=O)CCC1CCCC1` the value was 1.13%; for `CCc1ccc(NC(=O)Cn2c(=O)n(CCC(=O)NCc3ccc4c(c3)OCO4)c(=O)c3ccccc32)cc1`, 6.37%; for `O=C(CSc1nc2[nH]ncc2c(=O)[nH]1)Nc1ccc(F)cc1`, -21.9%.
`COc1cc(NC(=O)c2cc3ccc4cccnc4c3[nH]2)cc(OC)c1OC`: the activity change, negative = inhibition is -1.04%.
Turning to `O=C(Cc1c[nH]c2ccccc12)OCCOC(=O)Cc1c[nH]c2ccccc12`, the activity change, negative = inhibition is -32.2% (active).
The value for `O=S(=O)(c1cccc(-c2nnc3n2CCCCC3)c1)N1CCOCC1` was 2.28%.
Regarding `O=C(NCCc1ccc(Cl)cc1)c1cccc(N2CCCC2=O)c1`, the activity change, negative = inhibition was -8.26%.
For `CC(C)c1ccc(C2C(C(=O)c3ccco3)=C(O)C(=O)N2CC2CCCO2)cc1` (configuration not stated) the value was -6.37%.
For `Cc1cccc(N2CCN(S(=O)(=O)c3ccc(-c4cc(C)no4)s3)CC2C)c1` (configuration not stated) the value was -39.9% (active); for `COC(=O)C1=CN(Cc2ccc(OC)cc2)C=C(C(=O)OC)C1c1ccc(O)c(OC)c1`, 11.1%.
Consider `O=C(Nc1cccc(O)c1)c1ccc(C(=O)c2ccccc2)o1`, for which the activity change, negative = inhibition is -9.29%.
For the molecule `O=C(CSc1cn(CC(=O)N2CCOCC2)c2ccccc12)Nc1ccccc1`, the activity change, negative = inhibition was 11.6%.
Regarding `COc1ccccc1NC(=O)C1=C(C)Nc2ncnn2C1c1sccc1C` (configuration not stated), the activity change, negative = inhibition was 2.71%.
For `CCCN(CC1COc2ccccc2O1)C(=S)Nc1ccc(C)cc1` (configuration not stated) the value was -12.3%; for `COc1ccc(NC(=O)Nc2ccc3nsnc3c2)cc1`, -36.6% (active).
Take `COc1ccccc1OCCC(=O)OCC(=O)NC(=O)NC(C)(C)C`: the activity change, negative = inhibition was -0.18%.
Take `COc1cccc(NC(=O)Cn2c(=O)cc(C)c3c(C)nn(-c4cccc(F)c4)c32)c1`: the activity change, negative = inhibition is 11.7%.
The value for `CCc1ccc(C(=O)N2CCN(S(=O)(=O)c3sc(C(=O)O)c(C)c3C(=O)O)CC2)cc1` was -68.6% (active); that for `CC1=C(C(=O)OCC2CCCCC2)C(c2c(F)cccc2Cl)CC(=O)N1` (configuration not stated) was -8.23%.
The value for `CC(=O)Oc1cccc(N2C(=O)CC(Nc3ccc(N4CCOCC4)cc3)C2=O)c1` (configuration not stated) was 9.21%; that for `Cc1ccc(NC(=O)c2cn3c4c(ccc(Cl)c4c2=O)OC(C)C3)cc1C` (configuration not stated) was -1.66%.
For `Cc1ccc2c(c1)N(C(=O)CCC(=O)NCc1ccccc1F)CC(C)O2` (configuration not stated) the value was -22.7%; for `Cc1ccc(-c2nnc(Nc3ccc(OCC(N)=O)cc3)c3ccccc23)cc1S(=O)(=O)NCC1CCCO1` (configuration not stated), -11.9%; for `CCCCC(=O)NNC(=S)NC(=O)C(c1ccccc1)c1ccccc1`, -50.5% (active).
Turning to `CCOC(=O)c1scc(-c2ccccc2)c1S(=O)(=O)Nc1ccccc1F`, the activity change, negative = inhibition is -3.82%.
As for `CC1CN(CCOc2ccccc2[N+](=O)[O-])CC(C)O1` (configuration not stated), the activity change, negative = inhibition is -11.6%.
The value for `COc1ccc(CCNC(=O)c2ccccc2-c2ccccc2C(=O)O)cc1OC` was 0.57%; that for `CCCCN1CC(c2nc3ccccc3n2CCCCOc2ccc(C)cc2C)CC1=O` (configuration not stated) was -5.31%; that for `CC(OC(=O)CCCc1c[nH]c2ccccc12)C(=O)Nc1ccc(S(N)(=O)=O)cc1` (configuration not stated) was 8.67%.
Turning to `O=C(CSc1ncc(S(=O)(=O)c2ccc(Br)cc2)c(=O)[nH]1)Nc1ccc2c(c1)OCCO2`, the activity change, negative = inhibition was 8%.
The value for `CCN(CC)CCN(C(=O)c1ccc(N2C(=O)CCC2=O)cc1)c1nc2cc3c(cc2s1)OCO3` was 6.3%; that for `Cc1ccccc1OCC(=O)Nc1c(C(=O)Nc2ccccc2F)oc2ccccc12` was -7.86%.
The value for `Cc1ccccc1C(=O)Nc1nnc(S(=O)(=O)N(C)c2ccc(Cl)cc2)s1` was -3.48%; that for `Cc1ccc(NC(=O)CSc2nc3c([nH]c4ccccc43)c(=O)n2-c2ccccc2)c(C)c1` was -35.7% (active).
For `C#CCCCc1nc2ccccc2c(=O)n1N` the value was 3.38%; for `CCn1cc(C(=O)NCC2COc3ccccc3O2)c2cc(OC)c(OC)cc2c1=O` (configuration not stated), 13.1%.
